According to PubChem BioAssay (EPA / NIEHS):
Results filed as inconclusive are left out. A structure can be active in one record and inactive in another. The source made the active and inactive calls. Rule for the calls, unless noted: active = hit-call score of the fitted dose curve at least 0.9, where 1 is the maximum; inconclusive = response in the unintended direction; inactive = score below 0.9.

What was measured:
[1] = molecular target: Estrogen receptor (Homo sapiens) (UniProt P03372); test: OT_ERa_GFPERaERE_0120: Odyssey Thera (OT) 2-hour HeLa Transcription Induction Assay for Estrogen Receptor (AID 2283382)
How it was run: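 Fluorescence microscopy read-out: inducible fluorescent protein reporter in HeLa cells, imaged 2 h post-dose. Signal increase over DMSO negative control fitted as single primary endpoint via high content image analysis.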

[2] = molecular target: Retinoic acid receptor RXR-alpha (Homo sapiens) (UniProt P19793); test: OT_NURR1_NURR1RXRa_0480: Odyssey Thera (OT) 8-hour HEK293T Protein Complementation Assay for Nurr1/retinoid X receptor (RXR) (AID 2283385)
How it was run: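 Read-out: fluorescence from protein-fragment complementation between Nurr1 and RXRα in human HEK293T cells, 8 h after dosing. DMSO served as negative control; increased signal counted as activity.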

[3] = molecular target: Retinoic acid receptor RXR-alpha (Homo sapiens) (UniProt P19793); test: OT_NURR1_NURR1RXRa_1440: Odyssey Thera (OT) 24-hour HEK293T Protein Complementation Assay for Nurr1/retinoid X receptor (RXR) (AID 2283386)
How it was run: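 Fluorescence PCA read-out; HEK293T; 24 h post-dose; bait/prey fused to reporter fragments; gain-of-signal fit vs DMSO negative control.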

[4] = molecular target: Peroxisome proliferator-activated receptor gamma (Homo sapiens) (UniProt P37231); test: OT_PPARg_PPARgSRC1_0480: Odyssey Thera (OT) 8-hour Protein-Complementation Assay for Peroxisome Proliferator-activated Receptor Gamma / SRC-1 Co-activator (AID 2283387);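 note: nuclear to cytoplasmic split Venus YFP fluorescence ratio reporting PPARg SRC-1 interaction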
How it was run: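 HEK293T transiently transfected with PPARg and SRC-1 fused to Venus YFP fragments, compounds 8 h at 37C. Fixed, Draq5-stained cells imaged; nuclear/cytoplasmic 488 nm fluorescence ratio over at least 350 cells per image; gain fitted versus DMSO.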

[5] = CEETOX_H295R_11DCORT: CeeTox H295R High-throughput Steroidogenesis Assay for 11-Deoxycortisol (11DCORT) (AID 2283432; active = hit-call score of the fitted dose curve at least 0.9, where 1 is the maximum; inactive = score below 0.9;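 for AC50: 11-deoxycortisol secreted into the medium measured by LC-MS/MS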); details: actives raise or lower the signal
How it was run: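 H295R cells prestimulated 48 h with 10 uM forskolin, then exposed 48 h to chemical in 0.1% DMSO. 11-Deoxycortisol in medium quantified by HPLC-MS/MS after MTBE extraction; bidirectional fit versus DMSO. MTT viability read in same wells.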

[6] = CEETOX_H295R_OHPREG: CeeTox H295R High-throughput Steroidogenesis Assay for OH-Pregnenolone (OHPREG) (AID 2283434; active = hit-call score of the fitted dose curve at least 0.9, where 1 is the maximum; inactive = score below 0.9); details: actives raise or lower the signal
How it was run: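 Secreted 17alpha-hydroxypregnenolone measured by HPLC-MS/MS after liquid-liquid extraction. Human adrenal H295R cells received 48 h forskolin (10 uM) stimulation before 48 h chemical exposure at 0.1% final DMSO; MTT viability in same wells; bidirectional fit against DMSO.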

[7] = CEETOX_H295R_OHPROG: CeeTox H295R High-throughput Steroidogenesis Assay for OH-Progesterone (OHPROG) (AID 2283435; active = hit-call score of the fitted dose curve at least 0.9, where 1 is the maximum; inactive = score below 0.9;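 for AC50: 17alpha-hydroxyprogesterone secreted into medium measured by HPLC-MS/MS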); details: actives raise or lower the signal
How it was run: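 HPLC-MS/MS quantification of 17alpha-hydroxyprogesterone secreted by H295R cells after 48 h chemical exposure, following 48 h 10 uM forskolin prestimulation. Gain or loss of signal fitted relative to DMSO. Viability checked by MTT in the same wells.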

[8] = molecular target: Peroxisome proliferator-activated receptor gamma (Homo sapiens) (UniProt P37231); test: OT_PPARg_PPARgSRC1_1440: Odyssey Thera (OT) 24-hour Protein-Complementation Assay for Peroxisome Proliferator-activated Receptor Gamma/ SRC-1 Co-activator (AID 2283388)
How it was run: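 Transient HEK293T, YFP fragments 1-158/159-239 (mutant IFP1/IFP2) fused to PPARg/SRC-1; 24 h dosing; fix 4% formaldehyde, Draq5; Opera imaging 488/635 nm; N/C ratio, gain vs DMSO.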

[9] = molecular target: Bile acid receptor (Homo sapiens) (UniProt Q96RI1); test: OT_FXR_FXRSRC1_1440: Odyssey Thera (OT) 24-hour HEK293T Protein-Complementation Assay for Farnesoid X receptor/SRC-1 Co-activator (AID 2283384)
How it was run: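 Fluorescence readout, 24 h post-dose, HEK293T; FXR and SRC-1 fused to complementary reporter fragments, association reconstitutes signal. Positive-direction fit vs DMSO baseline.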

Measured: AC50

Sequence of Estrogen receptor (Homo sapiens) (P03372 whole entry, looked up): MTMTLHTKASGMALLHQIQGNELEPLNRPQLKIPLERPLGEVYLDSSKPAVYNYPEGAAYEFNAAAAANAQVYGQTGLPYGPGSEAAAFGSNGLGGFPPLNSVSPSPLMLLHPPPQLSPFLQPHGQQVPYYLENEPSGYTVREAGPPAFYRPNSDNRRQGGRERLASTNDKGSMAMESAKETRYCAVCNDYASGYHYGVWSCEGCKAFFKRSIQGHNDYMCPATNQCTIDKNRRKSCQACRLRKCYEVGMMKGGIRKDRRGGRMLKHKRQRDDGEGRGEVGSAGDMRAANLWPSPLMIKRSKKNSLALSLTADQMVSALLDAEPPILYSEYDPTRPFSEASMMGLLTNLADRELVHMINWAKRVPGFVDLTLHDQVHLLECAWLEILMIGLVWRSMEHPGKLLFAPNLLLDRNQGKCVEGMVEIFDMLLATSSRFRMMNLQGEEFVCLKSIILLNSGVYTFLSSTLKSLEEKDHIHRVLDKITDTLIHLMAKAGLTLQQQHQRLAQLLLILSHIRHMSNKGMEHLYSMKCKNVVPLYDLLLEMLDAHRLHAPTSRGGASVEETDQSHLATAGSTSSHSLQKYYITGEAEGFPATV
Sequence of Peroxisome proliferator-activated receptor gamma (Homo sapiens) (P37231 whole entry, looked up, the tested form may be a part): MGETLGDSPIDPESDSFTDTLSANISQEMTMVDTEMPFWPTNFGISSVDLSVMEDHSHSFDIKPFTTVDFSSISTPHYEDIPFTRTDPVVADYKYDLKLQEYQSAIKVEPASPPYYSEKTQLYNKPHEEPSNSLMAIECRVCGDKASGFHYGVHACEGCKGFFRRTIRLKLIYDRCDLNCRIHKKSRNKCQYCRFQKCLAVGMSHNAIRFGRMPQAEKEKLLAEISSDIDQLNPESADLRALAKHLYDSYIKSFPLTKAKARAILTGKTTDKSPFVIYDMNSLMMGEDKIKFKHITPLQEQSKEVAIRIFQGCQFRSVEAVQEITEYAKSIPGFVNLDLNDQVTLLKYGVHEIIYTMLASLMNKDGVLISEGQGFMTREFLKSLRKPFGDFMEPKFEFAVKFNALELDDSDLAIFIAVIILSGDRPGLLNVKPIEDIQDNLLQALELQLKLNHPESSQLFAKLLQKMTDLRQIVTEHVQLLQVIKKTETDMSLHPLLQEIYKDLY
Sequence of Retinoic acid receptor RXR-alpha (Homo sapiens) (P19793 whole entry, looked up, the tested form may be a part): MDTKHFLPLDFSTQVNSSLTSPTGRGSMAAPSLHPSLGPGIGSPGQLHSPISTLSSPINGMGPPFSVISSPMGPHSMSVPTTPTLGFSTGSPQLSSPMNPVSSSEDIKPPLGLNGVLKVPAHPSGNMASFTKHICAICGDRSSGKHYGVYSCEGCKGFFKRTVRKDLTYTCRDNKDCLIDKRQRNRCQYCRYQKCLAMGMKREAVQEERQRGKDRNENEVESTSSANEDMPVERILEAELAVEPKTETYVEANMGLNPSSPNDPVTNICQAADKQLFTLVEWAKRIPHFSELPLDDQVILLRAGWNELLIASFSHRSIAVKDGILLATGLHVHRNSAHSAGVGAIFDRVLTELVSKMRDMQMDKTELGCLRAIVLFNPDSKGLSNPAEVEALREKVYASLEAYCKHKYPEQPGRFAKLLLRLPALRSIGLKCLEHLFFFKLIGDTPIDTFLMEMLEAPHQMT
Sequence of Bile acid receptor (Homo sapiens) (Q96RI1 whole entry, looked up, the tested form may be a part): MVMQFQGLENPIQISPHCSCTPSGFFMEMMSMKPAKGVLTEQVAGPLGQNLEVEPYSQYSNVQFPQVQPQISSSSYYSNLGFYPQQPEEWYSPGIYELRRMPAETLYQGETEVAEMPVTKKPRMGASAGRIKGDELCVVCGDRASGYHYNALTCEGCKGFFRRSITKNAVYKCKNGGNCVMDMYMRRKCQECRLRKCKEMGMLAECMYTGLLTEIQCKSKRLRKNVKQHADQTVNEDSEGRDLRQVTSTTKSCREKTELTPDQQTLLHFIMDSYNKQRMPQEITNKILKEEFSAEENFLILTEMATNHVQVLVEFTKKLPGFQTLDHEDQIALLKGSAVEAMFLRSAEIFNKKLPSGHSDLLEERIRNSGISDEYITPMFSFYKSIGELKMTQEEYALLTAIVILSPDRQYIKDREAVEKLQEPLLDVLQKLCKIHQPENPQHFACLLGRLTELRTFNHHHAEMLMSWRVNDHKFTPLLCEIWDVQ

CCOC(=O)C(C)OC(=O)c1cc(Oc2ccc(C(F)(F)F)cc2Cl)ccc1[N+](=O)[O-] (stereo not drawn)
not listed: [8] | [9]
inactive: all other assays above

CCOc1nc(F)cc2nc(S(=O)(=O)Nc3c(Cl)cccc3Cl)nn12
inactive: [1] | [2] | [3] | [4]

CCCCC(C#N)(Cn1cncn1)c1ccc(Cl)cc1 (stereo not drawn)
inactive: [1] | [2] | [4]
active: [5] 51 µM | [6] 7.87 µM | [7] 4.02 µM

Cc1cnc(C2=NC(C)(C(C)C)C(=O)N2)c(C(=O)O)c1 (stereo not drawn)
inactive: [1] | [2] | [3] | [4]

CCN(CC)c1nc(C)cc(OP(=S)(OC)OC)n1
not listed: [2] | [9]
inactive: all other assays above

CC(C)NC(=O)N1CC(=O)N(c2cc(Cl)cc(Cl)c2)C1=O
active: [6] 10.3 µM | [7] 19 µM
inactive: [1] | [4] | [8]

OC(c1ccc(Cl)cc1)(c1ccc(Cl)cc1)C(Cl)(Cl)Cl
inactive: [1] | [4]

CC1(C)CCC(=Cc2ccc(Cl)cc2)C1(O)Cn1cncn1 (stereo not drawn)
not listed: [2] | [9]
inactive: all other assays above

CN/C(=N\[N+](=O)[O-])NCc1cnc(Cl)s1
not listed: [2] | [5] | [9]
inactive: all other assays above

CNC(=O)N(C)c1nnc(C(C)(C)C)s1
inactive: [1] | [3] | [4]

COc1cc(Cl)c(OC)cc1Cl
not listed: [2] | [9]
inactive: all other assays above

CCOP(=S)(OCC)Oc1nc(Cl)n(C(C)C)n1
active: [7] 35.8 µM
inactive: [1] | [4] | [5] | [6]

CC1(C)C(C=C(Cl)Cl)C1C(=O)OC(C#N)c1cccc(Oc2ccccc2)c1 (stereo not drawn)
not listed: [2] | [8] | [9]
inactive: all other assays above

CC(C)N1C(=O)c2ccccc2NS1(=O)=O
inactive: [1] | [4]

CC(C)N1C(=O)N(c2ccccc2)CSC1=NC(C)(C)C
inactive: [1] | [3] | [4]
active: [3] 80.8 µM

CC(C)Nc1nc(Cl)nc(NC(C)C)n1
inactive: [1] | [3] | [4] | [6] | [7]

CCNP(=S)(OC)O/C(C)=C/C(=O)OC(C)C (stereo not drawn)
active: [5] 65.9 µM | [6] 61.8 µM
not listed: [2] | [9]
inactive: all other assays above

CC(C)C1(C)N=C(c2ncccc2C(=O)O)NC1=O (stereo not drawn)
inactive: [1] | [3] | [4]

CCSC(=O)N1CCCCCC1
inactive: [1] | [3] | [4] | [6] | [7]

CC(C)Oc1cccc(NC(=O)c2ccccc2C(F)(F)F)c1
active: [5] 28.9 µM | [7] 13.7 µM
not listed: [2] | [9]
inactive: all other assays above

COC(=O)N(C(=O)N1CO[C@@]2(C(=O)OC)Cc3cc(Cl)ccc3C2=N1)c1ccc(OC(F)(F)F)cc1
inactive: [1] | [3] | [4]

CC(C)(C)C(=O)C(Oc1ccc(Cl)cc1)n1cncn1 (stereo not drawn)
inactive: [1] | [4] | [8]
active: [5] 58.9 µM | [6] 21.6 µM | [7] 21 µM

CCCN(CC)CC1COC2(CCC(C(C)(C)C)CC2)O1 (stereo not drawn)
inactive: [1] | [3]
active: [5] 0.202 µM | [6] 0.131 µM | [7] 0.112 µM

COC(=O)NS(=O)(=O)c1ccc(N)cc1
inactive: [1] | [3] | [4]

CCOc1nc(C(Cl)(Cl)Cl)ns1
not listed: [2] | [5] | [9]
inactive: all other assays above

CC1(C)CON(Cc2ccccc2Cl)C1=O
inactive: [1] | [3] | [4] | [6] | [7]

N#CN=C1SCCN1Cc1ccc(Cl)nc1
inactive: [1] | [4] | [5] | [7]
active: [6] 50 µM

Cn1c(-c2ccccc2)cc(-c2ccccc2)[n+]1C
inactive: [1] | [3] | [4] | [8]

CNC(=O)Oc1cccc2ccccc12
inactive: [9] | [6] | [7]

Nc1cnn(-c2ccccc2)c(=O)c1Cl
not listed: [2] | [8] | [9]
inactive: all other assays above

Clc1nc(Cl)nc(Nc2ccccc2Cl)n1
not listed: [2] | [8] | [9]
inactive: all other assays above

CS(=O)(=O)c1cc(C(F)(F)F)ccc1C(=O)c1cnoc1C1CC1
inactive: [1] | [3] | [4] | [8]

N#Cc1c[nH]cc1-c1cccc2c1OC(F)(F)O2
inactive: [1] | [3] | [4] | [8]

C=C(C)CN(CC)c1c([N+](=O)[O-])cc(C(F)(F)F)cc1[N+](=O)[O-]
active: [1] 12.1 µM
inactive: [3] | [4]

Nc1c(Cl)c(F)nc(OCC(=O)O)c1Cl
inactive: [1] | [3] | [4] | [8]

O=C1C2CC=CCC2C(=O)N1SC(Cl)(Cl)Cl (stereo not drawn)
inactive: [1] | [4] | [8] | [6] | [7]

COP(=S)(OC)SCn1nnc2ccccc2c1=O
inactive: [1] | [4] | [8] | [6]
active: [7] 2.27 µM

O=C(Nc1ccccc1-c1ccc(Cl)cc1)c1cccnc1Cl
not listed: [2] | [9]
inactive: all other assays above

Cc1cc(C)nc(Nc2ccccc2)n1
inactive: [1] | [3] | [4]

COP(=O)(OC)O/C(C)=C/C(=O)N(C)C
inactive: [1] | [3] | [4] | [8]
